Data on 40 sequences can be found in the supplement of paper PMC6555819.

The subject of the experiment is VDR:RXRa (NR concentration 270 nM, RXRa partner concentration 90 nM). Nature of the experiment: PBM binding z-score (relative to random genomic background probes); higher = stronger binding; sequences stand for … in GC…GCGATTGACAGCGTAGAATGAAGG
The protocol:
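Protein-binding microarray (Agilent 4x180K custom design, double-stranded 60-nt probes: 5' GC cap, 34-nt variable region, 24-nt constant primer region; full probe sequence given). Purified or IVT nuclear receptor:RXRα heterodimers (3:1 NR:RXRα, mostly 270:90 nM) or homodimers were incubated for 1 h in PBS with 2% milk and no ligand, then detected with Alexa488 antibodies. Fluorescence from o1-orientation probes (~5 replicates averaged) was converted to z-scores against 500 random hg19 background probes. Variable regions are seed direct-repeat (DR0–DR5) sites, all their single-nucleotide variants and half-site ablations.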
Consider GCTGCTAGTTCAACTGATGGTCAGCTAAAGCTCG, for which the PBM binding z-score was 0.168.
Sequence ACGCGGAGGACAAAGGTCAGAGCTACGCCAGTGA showed a PBM binding z-score of 3.14.
The sequence CCAACTGGGCCAAAAAGGTCATTGATGCCGATAA registered a PBM binding z-score of 4.89.
CCTAGCAGGCCAATCTAGGTCACTCAAGGCTTGA: the PBM binding z-score was 0.635.
CCTACTGGGTCACGAAAGGTCATTGATTCAGTGA had a PBM binding z-score of 6.48.
For the sequence GGAACGAGGTCAAAGTTGATAGCATCTGTCGACG, the PBM binding z-score was 5.81.
ATCGAAAGGTCGAAGGTGAGCATACCCACCCGAA had a PBM binding z-score of 2.63.
The sequence ATATGTAGGTTAGCTGGGGTCCTTCAGACTAGGC displayed a PBM binding z-score of 0.978.
For TCTGCTAGGTCATCGATGGTCAGCTAATCTGCTA, the PBM binding z-score was found to be 2.16.
Sequence TCTCGGAGGACACCAAAGGTCAGAGCTCGACATC returned a PBM binding z-score of 3.38.
The sequence CGAACTAGGTCATCCAGGACCGTGAATACATTGA yielded a PBM binding z-score of 2.39.
With CGTCCAAGGTCGAAGGTCAGTGAAGAGATGACGG the figure was 3.23; with ATCAAAAGGTCGAGGTGAGTATAGAGAAAGGGAA, 3.29.
For the sequence GCTGCTAGGTCAACTGATGGTCATCTAAAGCTCG, the PBM binding z-score worked out at 2.28.
For the sequence ATATGTAGGTTACCTGGGGTCATTCAGACTAGGC, the PBM binding z-score turned out to be 6.78.
In turn, GATACAGGGTCAAGGTCAGAGTACGCGTATTGAT gave a PBM binding z-score of 5.53.
With TCTAGTTGGTCACGGAGGTCACAAACGACGGGTA the figure was 5.62.
In turn, TAGCCTAGGTCACATCGGGCCAGTATACGCTATA showed a PBM binding z-score of 2.43.
Sequence TATCAAAGTTCAAAGGTAACGTAAGTATCCACAC registered a PBM binding z-score of 5.28.
Turning to TACCCTAGGTCATTCAGGGGCCAGTATAGAAAGC, the PBM binding z-score is 3.44.
Consider CGAACTAGGTCATCCAGGTCAGTGAATACATTGA, for which the PBM binding z-score came out at 6.41.
Then TAGCCTAGTTCATGCGGGCCAGTATAGTGTCGGC, with 1.14.
TATACAGGGTCAAAGGCCAAAGTACGAATGTCGA registered a PBM binding z-score of 5.31.
TCGCCTAGGTCATGGGCCAGTATACCACGCGAAC gave a PBM binding z-score of 2.09.
GATACAGGGTCGGCTAGAGGCCAGAGTATGGAAA: the PBM binding z-score amounted to 0.547.
Then CGTCAAACTTCAACTAAGGTAACGTAAAGCACGC, with 0.382; and CCTACTGGGCCAAAAAGGTCATTGATGCCGATAA, with 4.83.
For GCTGCTAGGTCAACTGATGGTCAACTAAAGCTCG, the PBM binding z-score came out at 2.07.
In turn, CCTAGTTGGTCAAGGTCACATACGCTATAGGTAC displayed a PBM binding z-score of 4.04.
GGAACGAGGGCAAAGTTCATAGCATCTGTCGACG had a PBM binding z-score of 5.05.
CCTTACGGGTCAAGGTTATAGCCCGGGTGGTACG displayed a PBM binding z-score of 3.31.
Take ATCGAAAGGTCGACGCGGTGAGTATACACCGTTT: the PBM binding z-score is 3.04.
As to CAAACTAGGTCACTAAAGGTCAAAGTCGAATGAC, the PBM binding z-score turned out to be 6.48.
ACTTACGGCTCAACGAGGTTATAGCACGCGTATA displayed a PBM binding z-score of 1.53.
CGTCCGAGGTCAAGGTCAGTGAAAGAGACTCGAA had a PBM binding z-score of 5.48.
Then AATACAGGGTCATCGTACGCCAGAGTACGCACAG, with 5.2; and CCGAGTTGGTCAAGGTCACACACGCTATAGGTAC, with 4.7; and AGAATGAGGTTACCAAAGGTCAGGGAAACGCTTG, with 5.67.
For the sequence ATATGTAGGTTAGCTGAGGTCATTCAGACTAGGC, the PBM binding z-score stood at 6.12.
CGAACAAGGTCATTGACAGGACAGTGAATAGTAA registered a PBM binding z-score of 4.88.
